Screens (PubChem)
C diff growth: blocks growth of Clostridium difficile | Clostridium difficile clinical isolate growth, OD600, 24 h; active compounds read low | growth activity, negative = inhibition, % at 16 µg/mL (by protocol) | 86,000 tested, 0.25% active;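 active = mean growth activity at or below -80% and every replicate also at or below -80%; inconclusive = mean at or below -80% but some replicate above -80%; inactive = mean growth activity above -80%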;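 also: 0% = DMSO wells and -100% = levofloxacin 16 µg/mL wells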
Pf Dd2 inh: P. falciparum Dd2 growth inhibition; SYBR Green, 72 h; active compounds read low; activity change, % at 10 µM; 94,000 tested, 2.3% active; AID 1159554; in the data active = activity change below about -80%; inconclusive = no clear call, values can overlap the other calls
T cruzi growth-1: inhibitors of T. cruzi proliferation | T. cruzi beta-gal in NIH3T3, GalScreen luminescence, 90 h | inhibition, % at 8.34 µM | 77,000 tested, 5.9% active;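 active = mean inhibition above about 93%, with at least 55% of replicates each passing it, limit read from the data, passing the limit was not always enough; inconclusive = only one of those two conditions holds; inactive = neither condition holds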
T cruzi growth-2: inhibitors of T. cruzi proliferation. inhibition, % at 8.35 µM. shares compounds with T cruzi growth-1. T. cruzi beta-gal in NIH3T3, GalScreen luminescence, 90 h. 5,600 tested, 72% active;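 active = mean replicate inhibition above about 95% and at least 55% of replicates individually reaching it, limit read from the data; inconclusive = only one of the two criteria is met; inactive = neither criterion is met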
T cruzi growth-3: inhibitors of T. cruzi proliferation | shares compounds with T cruzi growth-1 | T. cruzi beta-gal in NIH3T3, GalScreen luminescence, 90 h | inhibition, % at 2.09 µM | 5,600 tested, 21% active | AID 651740;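 active = mean inhibition above about 95%, with at least 55% of replicates also reaching it, limit read from the data; inconclusive = meets just one of the two conditions; inactive = meets neither condition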;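 also: plate controls were neutral control median for no effect and positive control median for full effect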
NIH3T3 tox: kills mouse NIH/3T3 fibroblasts; shares compounds with T cruzi growth-1; NIH/3T3 viability, CellTiter-Glo ATP luminescence, 90 h; cytotoxicity (signal decrease), % at 8.35 µM; 5,600 tested, 14% active;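 active = mean signal decrease across replicates above about 35% based on untreated-well scatter, with enough replicates individually passing, limit read from the data; inconclusive = no rule stated though some were filed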;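 also: 0% = median of neutral control wells and 100% = median of positive control wells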
3T3 cytotox 2: kills mouse NIH/3T3 fibroblasts | inhibition, % at 24.9 µM | 5,600 tested, 56% active | AID 651744 | shares compounds with T cruzi growth-1 | NIH/3T3 viability, CellTiter-Glo ATP luminescence, 90 h;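 active = mean loss of cell viability signal at or above a set limit, and enough replicates individually reaching it; inconclusive = meets only the mean limit or only the replicate share; inactive = meets neither condition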;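 also: 0% = median of neutral control wells and 100% = median of positive control wells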
Starred values were filed as active, the others as inactive; ? = inconclusive; . = no result shown. A selection: hits, their analogues and other compounds. The true share with any hit is near 6.8%.

SMILES	C diff growth	Pf Dd2 inh	T cruzi growth-1	others
CCN1[C@@H]2c3ccc(-c4ccccc4)c(=O)n3C[C@H]1[C@H](CO)[C@H]2C(=O)Nc1ccccc1	-2	11	99*	T cruzi growth-2=62;T cruzi growth-3=1;NIH3T3 tox=8;3T3 cytotox 2=13
O=C(C[C@H]1CC[C@@H]2[C@H](COC[C@H](O)CN2Cc2cc(F)ccc2F)O1)NCc1ccc(F)cc1	.	2	-50
COc1ccc(CN(C)C[C@H]2OCCCC[C@H](C)Oc3ccc(NC(=O)C4CCCCC4)cc3C(=O)N([C@H](C)CO)C[C@H]2C)cc1	.	-53	107*	T cruzi growth-2=73;T cruzi growth-3=35;NIH3T3 tox=5;3T3 cytotox 2=26*
O=C(C[C@H]1CC[C@@H]2[C@H](COC[C@H](O)CN2C(=O)c2cccnc2)O1)NC1Cc2ccccc2C1	6	18	16
C[C@H](CO)N1C[C@H](C)[C@@H](CN(C)Cc2ccc(C(=O)Nc3ccccc3N)cc2)Oc2ccc(NS(=O)(=O)c3ccccc3)cc2C1=O	-6	35	29
C/C=C/c1cnc2c(c1)C(=O)N([C@@H](C)CO)C[C@@H](C)[C@@H](CN(C)S(=O)(=O)c1ccc(F)cc1)O2	1	4	35
O=C(Nc1cccc(F)c1)N1CCCCN2[C@H](C1)[C@@H](c1ccc(-c3ccccc3F)cc1)[C@@H]2CO	65	-9	101*	T cruzi growth-2=?;T cruzi growth-3=?;NIH3T3 tox=96*;3T3 cytotox 2=102*
O=S(=O)(c1ccccc1)N1CCCCN2[C@H](C1)[C@H](c1ccc(C#CC3CCCC3)cc1)[C@@H]2CO	13	-1	93
COc1cccc(NC(=O)N(C)C[C@H]2Oc3cc(C#CC4(O)CCCC4)ccc3S(=O)(=O)N([C@H](C)CO)C[C@@H]2C)c1	1	-13	.
Cn1cnc(S(=O)(=O)N2CCCCN3[C@H](CO)[C@H](c4ccc(-c5ccc(F)cc5)cc4)[C@@H]3C2)c1	6	29	1
O=C(CN1CCOCC1)N[C@@H]1CC[C@H](CCn2cc(C3CCCCC3)nn2)O[C@@H]1CO	-5	-2	-33
C[C@@H]1CN([C@@H](C)CO)C(=O)c2cc(N(C)C)ccc2O[C@@H](C)CCCCO[C@H]1CN(C)Cc1ccccc1	2	-17	99*	T cruzi growth-2=100*;T cruzi growth-3=71;NIH3T3 tox=14;3T3 cytotox 2=0
C[C@@H]1CN([C@H](C)CO)C(=O)c2cc(NS(=O)(=O)c3cccs3)ccc2O[C@@H]1CN(C)C(=O)Nc1ccc(C(F)(F)F)cc1	-10	7	-8
C[C@H](CO)N1C[C@H](C)[C@H](CN(C)C(=O)Nc2ccc(F)cc2)Oc2cc(-c3ccncc3)ccc2S1(=O)=O	7	-48	93
CCCNC(=O)[C@H]1[C@H](CO)[C@H]2Cn3c(ccc(-c4cccc(F)c4)c3=O)[C@@H]1N2C(C)=O	-5	8	40
C[C@@H]1CN([C@H](C)CO)C(=O)c2cccc(NC(=O)Nc3ccc(F)cc3)c2O[C@H]1CN(C)Cc1ccc(C(F)(F)F)cc1	7	-12	18
COCC(=O)N1CC[C@@H]2[C@H]1c1cc(-c3ccc(C#N)cc3)ccc1N[C@@H]2CO	-2	-63	114*	T cruzi growth-2=100*;T cruzi growth-3=41;NIH3T3 tox=5;3T3 cytotox 2=11
COc1cccc(-c2ccc3c(c2)[C@@H]2[C@@H](CCN2C(=O)C2CC2)[C@H](CO)N3)c1	3	-75	.
CCCN(C)C[C@H]1Oc2cc(C#CC3CCCCC3)ccc2S(=O)(=O)N([C@@H](C)CO)C[C@H]1C	21	-68	74
CNC(=O)C[C@H]1CC[C@H]2[C@@H](COc3ccc(NC(=O)c4ccccc4OC)cc3C(=O)N2C)O1	8	-3	4
C[C@@H]1CN([C@H](C)CO)C(=O)c2cc(NC(=O)c3ccncc3)ccc2O[C@@H](C)CCCCO[C@H]1CN(C)C(=O)c1ccncc1	0	19	86
COc1ccc(NC(=O)Nc2ccc3c(c2)C(=O)N([C@H](C)CO)C[C@H](C)[C@H](CN(C)C(=O)Nc2c(C)noc2C)OCCCC[C@H](C)O3)cc1	0	29	52
C[C@H]1CN([C@@H](C)CO)C(=O)Cc2cc(NC(=O)Nc3ccc(C(F)(F)F)cc3)ccc2O[C@H]1CN(C)C(=O)Nc1cccc2ccccc12	3	-40	55
